VDR inh: inhibitors of human vitamin D receptor. Potency, µM, for inactives: max response, negative = inhibition, usual class: inhibitors. VDR-SRC2-3 peptide fluorescence polarization, 2 h. 400,000 compounds, 0.93% hits. P11473; note: potency is the fitted concentration of half-maximal effect
Target sequence (P11473 whole entry, looked up): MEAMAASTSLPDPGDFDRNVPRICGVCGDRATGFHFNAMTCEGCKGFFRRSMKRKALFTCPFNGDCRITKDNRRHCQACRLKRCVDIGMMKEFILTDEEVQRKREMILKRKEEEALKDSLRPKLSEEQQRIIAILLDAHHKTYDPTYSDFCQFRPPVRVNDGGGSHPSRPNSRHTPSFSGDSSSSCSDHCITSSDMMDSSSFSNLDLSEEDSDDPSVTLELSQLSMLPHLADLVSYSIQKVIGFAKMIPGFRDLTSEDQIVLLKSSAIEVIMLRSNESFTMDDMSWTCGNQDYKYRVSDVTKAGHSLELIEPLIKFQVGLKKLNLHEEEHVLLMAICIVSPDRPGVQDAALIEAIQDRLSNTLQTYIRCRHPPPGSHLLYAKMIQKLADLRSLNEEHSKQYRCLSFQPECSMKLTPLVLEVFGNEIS
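Reagent solutions, kept cold and dark, are dispensed first; compounds are then pinned in at 23 nl, plates briefly spun, and incubated 2 h at ambient temperature. Inhibition of VDR–SRC2-3 peptide binding is read by fluorescence polarization.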
G9a block: inhibitors of human histone lysine methyltransferase G9a. Q96KQ7. G9a H3K9 monomethylation, AlphaScreen, 2 h. Potency, µM (titrated, usually from 102 µM), inactives show at the top dose activity, negative = inhibition, usual class: inhibitors. 350,000 compounds, 8.8% hits; note: potency is the fitted concentration of half-maximal effect; nearly all actives have a fitted effect of over 75% in size
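G9a (20 nM) preincubated 15 min RT with compounds, then 500 nM biotinylated H3K9 peptide and 20 uM SAM added; 2 h RT reaction. Monomethyl-H3K9 product detected by AlphaScreen with anti-H3K9me1 antibody, streptavidin donor and anti-rabbit IgG acceptor beads.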
Sfp PPTase inh: Sfp phosphopantetheinyl transferase inhibition; Biochemical Sfp PPTase activity, qHTS; Potency, µM, without a hit: largest response in the series, negative = inhibition, actives largely listed as inhibitors; 310,000 compounds, 3.5% hits; AID 1490;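 note: the enzyme is Sfp with the accession as filed and its product quenches rhodamine fluorescence; potency is the fitted concentration of half-maximal effect; 0% = enzyme reaction without inhibitor and -100% = no enzyme wells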
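Compounds were incubated with enzyme (final 15 nM) for 15 min at room temperature before substrate addition started the reaction. Fluorescence at 525 nm excitation, 598 nm emission was recorded immediately and after 30 minutes.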
MmCpn inh: M. maripaludis TRiC chaperonin inhibition. AID 504842. Potency, µM (doses to about 76.9 µM), for inactives: at the top dose activity, negative = inhibition, hits mostly inhibitors. purified Mm-Cpn ATPase, ADP Transcreener TR-FRET. 330,000 compounds, 0.031% hits; note: potency is the fitted concentration of half-maximal effect; nearly all actives have a fitted effect of over 80% in size
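TR-FRET (320 nm excitation; 590 and 665 nm emission) reports ADP made from 10 uM ATP by 25 nM enzyme; compounds were preincubated 10 min, reaction run 30 min, both at 37°C.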
PLK1 PBD block: blocks phosphopeptide binding to human PLK1 polo-box domain; 360,000 compounds, 2.8% hits; Plk1 PBD binding of FITC phosphopeptide, fluorescence polarization; Potency, µM, without a hit: max response, negative = inhibition, hits mostly inhibitors; P53350; note: potency is the fitted concentration of half-maximal effect; series mostly up to about 57 µM; nearly all actives have a fitted effect of over 65% in size
CCT chaperon mod: cytosolic chaperonin activity modulation | purified chaperonin ATPase assay, HTRF ADP detection, 30 min | activity change, % (test concentration not listed), hits read low | 360,000 compounds, 0.3% hits; in the data active = activity change below about -30%
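TRiC (40 or 20 nM final, by batch activity) in 30 mM Tris pH 7.4, 100 mM KCl, 5 mM MgCl2, 1 mM DTT was treated with compound at 76 uM single dose, then 10 uM ATP, 30 min at 37 °C. ADP was read by HTRF Transcreener.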
Active calls of the source: *; u = inconclusive; x = no result shown; [ ] = dose if it differs, or a comment. A selection: hits, their analogues and other compounds. The true share with any hit is near 10%. Unless noted, calls come from the whole dose curve; as a rule, active = well fitted curve in the direction sought with a large enough effect; inconclusive = small, poorly fitted or top-dose-only effect, or another doubt; inactive = no such curve, though single readings can be large; an effect the other way counts as inactive or inconclusive. Unless noted, % is set by controls: 0 for no effect and ±100 for the full control effect.

SMILES	VDR inh	G9a block	Sfp PPTase inh	MmCpn inh	PLK1 PBD block	CCT chaperon mod
CCOc1cc(CNc2cccc3[nH]c(C)nc23)ccc1OC	15.8%	50.1µM*	-10.6%	-0.6%	-11.8%	0.3
Cc1ccccc1Cn1c(C(=O)OC(C)C)cc2c1ccn2C	0.3%	17.8%[0.501 µM]	-7.5%	-1.6%	0.6%	-1.4
COc1cc(NC(=S)N2CCC(C(N)=O)CC2)cc(OC)c1	-6.3%	-6.4%[59 µM]	u	0.3%	u	-2.7
Cc1cc(C)c(Nc2nn3c(=O)c4cc5c(cc4nc3s2)OCO5)c(C)c1	u	2.24µM*	x	x	x	x
O=C(c1ccccc1Cl)N1CCCCC1CCN1CCCCC1 (stereo unspecified)	7.7%	-38.5%[59 µM]	x	x	x	x
O=C(Nc1sc2c(c1C(=O)NCc1ccco1)CCCC2)c1ccc2c(c1)OCO2	-2.8%	-41.2%[59 µM]	44.7µM*	-20.5%	-13.9%	-0.3
Cc1ccc(C)c(C(C)NC(=O)CC#N)c1 (stereo unspecified)	-0.6%	x	6.0%	1.8%	1.2%	0.0
COc1ccc(NC(=O)c2ccc(-c3ccccc3Cl)o2)cc1	-3.8%	79.4µM*	16.6%	-7.1%	-2.7%	-0.8
CC1CCC(C(C)C)C2=C1C(C#N)(C#N)C(C#N)(C#N)C(c1ccccc1)N2 (stereo unspecified)	89.1µM*	7.08µM*	u	u	u	-2.1
COc1ccc(-n2c(Cc3cccn3C)nnc2SCC(=O)Nc2cccc(Cl)c2)cc1	-7.2%	u	-12.1%	-10.6%	4.9%	-2.2
Cc1nc2nc(SCC(=O)O)nn2c(C)c1Cc1ccccc1Cl	-17.9%	28.2µM*	-28.1%	-1.9%	-3.1%	0.5
Cn1c(SCC(=O)N2CCOCC2)ncc(C(=O)Nc2ccccc2)c1=O	-2.4%	0.8%[59 µM]	x	x	x	x
Cc1cccc(N2CCN(C(=O)c3ccc4nc[nH]c4c3)CC2)c1C	-10.1%	u	8.7%	0.0%	-4.5%	-6.5
NC(=O)COc1cccc2cccnc12	6.4%	44.7µM*	6.2%	-3.3%	-2.1%	-1.1
Cc1nn(Cc2ccccc2)c(C)c1N	-12.3%	-7.8%	0.5%	-0.1%	-15.4%	-3.8
COc1ccc(-n2c(Cc3cccn3C)nnc2SCC(=O)Nc2ccc3c(c2)OCO3)cc1	-1.8%	50.1µM*	-9.1%	0.5%	-7.4%	0.0
CC(Oc1cccc(Cl)c1)C(=O)Nc1nc(-c2ccccn2)cs1 (stereo unspecified)	2.5%	31.6µM*	x	0.3%	18.9µM*	-2.8
CCN1CCCC1CNC(=O)C(=O)NCCc1ccc(OC)c(OC)c1 (stereo unspecified)	11.1%	1.3%	8.8%	-0.6%	2.0%	-33.6*
CC(C)c1ccc(NC2CCCN(C(=O)c3cccs3)C2)cc1 (stereo unspecified)	1.0%	50.1µM*	-4.3%	0.9%	8.4%	-0.3
COc1ccc(-c2nc3sc(CCNS(=O)(=O)c4c(C)cc(C)cc4C)c(C)n3n2)cc1	15.2%	-5.7%[59 µM]	x	x	x	x
CC(C)C[C@@H](C(=O)N[C@@H](Cc1c[nH]c2ccccc12)C(N)=O)N1C[C@]2(CCCN2C(=O)[C@H](Cc2ccccc2)NC(=O)[C@H](Cc2ccccc2)NC(=O)[C@H](CCC(N)=O)NC(=O)[C@H](CCC(N)=O)NC(=O)[C@@H]2CCCN2C(=O)[C@H](CCCCN)NC(=O)[C@@H]2CCCN2C(=O)[C@@H](N)CCCNC(=N)N)CC1=O	-0.1%	x	-2.3%	x	x	x
S=c1[nH]c2ccccc2n1CCOc1ccccc1	u	x	89.1µM*	-4.4%	18.9µM*	-1.6
O=C(NCc1ccc(F)cc1)c1cc2c(=O)n3ccccc3nc2s1	3.8%	15.6%[59 µM]	x	x	x	x
Clc1cccc(-c2ccc(C3Nc4cccc5cccc(c45)N3)o2)c1	-23.2%	x	x	-4.5%	x	x
CCC(=O)N1CCc2cc(Br)cc(S(=O)(=O)NCCc3ccc(OC)c(OC)c3)c21	-12.0%	-2.8%[59 µM]	x	x	x	x
O=C(NCC(c1cccnc1)N1CCN(c2ccccc2F)CC1)c1ccc(F)cc1 (stereo unspecified)	10.0%	-4.1%[59 µM]	x	x	x	x
Cc1cc(C)cc(-n2ccnc(NCCc3ccccc3)c2=O)c1	8.3%	-4.9%[59 µM]	x	x	x	x
Cc1nn2cc(-c3ncc(C(F)(F)F)cc3Cl)cnc2c1Br	-11.8%	5.0%	11.7%	3.8%	23.8µM*	-6.3

High-throughput results: PubChem, National Center for Advancing Translational Sciences (NCATS)
